# Source: PubChem
# Rows were chosen to be rich in hits. Some 8.7% of all compounds tested hit in one or more screens of this group.
# HP1b binding inh = blocks HP1-beta chromodomain binding to methylated histone tails | P83916 | AlphaScreen HP1-beta / biotin-H3K9me3 peptide binding | Potency, µM (highest dose often 114 µM), for the others: at the top dose activity change, negative = inhibition, actives largely listed as inhibitors | 390,000 compounds, 0.56% hits | AID 540317; note: nearly all actives have a fitted effect of over 70% in size
#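 HP1-beta protein (50 nM final) preincubated 30 min at room temperature with biotinylated H3(1-18)K9me3 peptide (50 nM) in PBS pH 7.4, 0.01% Tween-20, then compound added for 30 min. AlphaScreen streptavidin donor/nickel chelate acceptor beads (10 ug/mL final), 30 min dark, luminescence read.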
# G9a inh = G9a (human) methyltransferase inhibition; Q96KQ7; 350,000 compounds, 8.8% hits; G9a H3K9 monomethylation, AlphaScreen, 2 h; Potency, µM (titrated, usually from 102 µM), inactives show at the top dose activity, negative = inhibition, actives largely listed as inhibitors; note: % is set by controls: 0 for no effect and ±100 for the full control effect; nearly all actives have a fitted effect of over 75% in size
#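 Using a bead-based AlphaScreen, monomethylated H3K9 product from 2 h room-temperature reactions (G9a 20 nM, peptide 500 nM, SAM 20 uM) was detected with 0.5 ug/mL rabbit anti-H3K9me1 antibody.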
# JMJD2A Tudor inh = JMJD2A Tudor domain (human) inhibition; AlphaScreen JMJD2A-Tudor / H3K4me3 peptide binding; 390,000 compounds, 4.4% hits; Potency, µM (highest dose often 114 µM), for the others: at the top dose activity change, negative = inhibition, most hits filed as inhibitors; O75164; note: % is set by controls: 0 for no effect and ±100 for the full control effect; nearly all actives have a fitted effect of over 50% in size
# Sfp inh = inhibitors of Bacillus subtilis Sfp phosphopantetheinyl transferase. Q9F4F7. Biochemical Sfp PPTase activity, qHTS. 310,000 compounds, 3.5% hits. Potency, µM, for inactives: largest response in the series, negative = inhibition, most hits filed as inhibitors;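 note: the enzyme is Sfp with the accession as filed and its product quenches rhodamine fluorescence; 0% = enzyme reaction without inhibitor and -100% = no enzyme wells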
#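 Fluorescence-quenching assay: 15 nM Sfp-PPTase preincubated 15 min at room temperature with compound, then 5 uM rhodamine-CoA and 12.5 uM BHQ-2-labelled YbbR peptide added. Fluorescence (ex 525/em 598 nm) read at start and after 30 min; difference gives rate.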
# ALOX12 inh = inhibitors of human 12S-lipoxygenase ALOX12 | 580,000 compounds, 1.1% hits | Potency, µM (series often up to 108 µM), for inactives: at the highest dose activity change, negative = inhibition, most hits filed as inhibitors | P18054 | purified 12hLO, xylenol orange hydroperoxide absorbance | AID 1671190; note: % is set by controls: 0 for no effect and ±100 for the full control effect
# Target sequence (P18054 whole entry, looked up): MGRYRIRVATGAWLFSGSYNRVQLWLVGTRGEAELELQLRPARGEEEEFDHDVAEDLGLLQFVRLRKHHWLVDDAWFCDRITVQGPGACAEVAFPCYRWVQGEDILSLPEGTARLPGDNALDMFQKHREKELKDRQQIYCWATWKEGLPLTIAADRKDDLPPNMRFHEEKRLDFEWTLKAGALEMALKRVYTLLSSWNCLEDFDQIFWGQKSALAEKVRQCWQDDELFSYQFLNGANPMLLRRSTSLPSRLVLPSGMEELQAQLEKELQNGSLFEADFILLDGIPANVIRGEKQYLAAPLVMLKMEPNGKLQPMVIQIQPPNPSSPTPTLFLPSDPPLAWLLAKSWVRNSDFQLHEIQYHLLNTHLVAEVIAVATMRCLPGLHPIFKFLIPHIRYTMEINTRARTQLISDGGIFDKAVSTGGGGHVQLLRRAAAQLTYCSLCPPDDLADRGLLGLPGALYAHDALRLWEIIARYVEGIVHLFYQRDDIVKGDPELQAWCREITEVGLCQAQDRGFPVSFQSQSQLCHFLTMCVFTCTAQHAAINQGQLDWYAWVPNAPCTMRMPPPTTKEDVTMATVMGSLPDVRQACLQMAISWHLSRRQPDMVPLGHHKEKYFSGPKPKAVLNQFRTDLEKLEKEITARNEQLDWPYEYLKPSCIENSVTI
#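 Purified human 12hLO at 150 nM in 25 mM Hepes, 0.01% Triton X-100, pH 7.0, preincubated 15 min at room temperature with compound. Reaction started with 40 uM arachidonic acid, 30 min at room temperature. Hydroperoxide measured by Fe-xylenol orange, 573/405 nm absorbance ratio.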
# BAZ2B inh = inhibitors of human BAZ2B bromodomain. Potency, µM (doses to about 114 µM), inactives show at the top dose activity change, negative = inhibition, hits mostly inhibitors. 360,000 compounds, 4.4% hits. AlphaScreen BAZ2B-H3K14Ac peptide displacement. AID 504333. Q9UIF8; note: % is set by controls: 0 for no effect and ±100 for the full control effect; nearly all actives have a fitted effect of over 60% in size
#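 Compounds, titrated to a top concentration of 110 uM, were incubated 30 min at room temperature with preformed BAZ2B/acetyl-K14 H3 peptide complex (50 nM each). Proximity signal was measured by AlphaScreen after 20 min with beads.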
# * = called active by the depositor; ? = inconclusive; nt = no result shown; ! = not confirmed by another sample; [ ] = another dose, or the depositor's remark. Calls come from the whole dose curve; as a rule, active = well fitted curve in the direction sought with a large enough effect; inconclusive = small, poorly fitted or top-dose-only effect, or another doubt; inactive = no such curve, though single readings can be large; an effect the other way counts as inactive or inconclusive. Potency is the fitted concentration of half-maximal effect.
SMILES,HP1b binding inh,G9a inh,JMJD2A Tudor inh,Sfp inh,ALOX12 inh,BAZ2B inh
CN1C(=O)C(C2(O)C(=O)N(Cc3ccccc3)c3cc([N+](=O)[O-])ccc32)c2ccccc21 (stereo not given),nt,nt,nt,nt,-8%,nt
CCn1cc(C(=O)Cn2c(C)nc3ccccc32)c2ccccc21,nt,nt,nt,nt,13%,nt
COc1ccc2c(c1)C1(CCN(C(=O)NC3CCCCC3)C1)C(=O)N2 (stereo not given),nt,nt,nt,nt,28%,nt
CC1=C/C(=N\NC(=S)NCCc2ccccc2)CC(C)(C)C1,-11%,40µM*,50µM*,3%,4.5µM*,?
CC(=O)Nc1ccc(S(=O)(=O)NC[C@H]2C[C@@H]3CCN2C[C@@H]3c2cc(-c3ccc(N(C)C)cc3)nc(C)n2)cc1,nt,nt,nt,nt,-11%,nt
C=CCN1CCN(C(=O)Cc2ccc(F)cc2)CC1,nt,nt,nt,nt,-1%,nt
Nc1ccc(N=Nc2ccccc2)cc1,?,45µM*,45µM*,8%,-10%,22µM*
Cc1ccc(NC(=O)c2cn(C)c3ccccc23)cc1,nt,nt,nt,nt,-13%,nt
Cc1noc(C)c1COc1ccc(CC(=O)N(CCC#N)CCN2CCOCC2)cc1,nt,nt,nt,nt,-4%,nt
O=P(/C(=N/O)N1CCOCC1)(N1CCOCC1)N1CCOCC1,27%,14µM*,-3%,-4%,?,-6%
CN1C(=O)NC(=O)C2(Cc3ccccc3N3CCOCC32)C1=O (stereo not given),5%,-1%[59 µM],-1%,-1%,12%,3%
Cc1cc(C)n2nc(C(=O)Nc3ccc(Cl)cc3C(=O)c3ccccc3F)nc2n1,nt,nt,nt,nt,2%,nt
CC(C)NC(=O)NC[C@H]1C[C@@H]2CCN1C[C@@H]2c1cc(-c2ccccc2)nn1C,nt,nt,nt,nt,64%[176 µM],nt
COc1ccc(C2N(c3cc(C)on3)C(=O)C3CCCN32)cc1 (stereo not given),-2%,35µM*,?,-17%,-9%,-28%
Cc1ccc(NC(=O)CN2CCN(C(=O)Cc3c[nH]c4ccccc34)CC2)cc1,nt,nt,nt,nt,-4%,nt
CCC(COC(=O)c1cc(OC)c(OC)c(OC)c1)(c1ccccc1)N(C)C (stereo not given),-7%,-45%[2.33 µM],50µM*!,-3%,-7%,-38%
COc1ccc(CNC[C@H]2C[C@@H]3CCN2C[C@@H]3c2cc(-c3cccs3)nn2C)cc1,nt,nt,nt,nt,71%[176 µM],nt
CN1C(=O)N(C)C(=O)C2(Cc3c(nc4ccccn4c3=O)N3CCC(Cc4ccccc4)CC32)C1=O (stereo not given),nt,-21%,nt,-1%,nt,8%
CN(C)C(Cc1ccc(Cl)cc1)C(=O)c1ccccc1 (stereo not given),12%,45µM*,-15%,4%,?,-6%
CN1CC2(CCN(c3nccc(N)n3)CC2)CC1C(=O)O (stereo not given),nt,nt,nt,nt,3%,nt
O=C(Nc1cccc(Cl)c1)N1C[C@H]2C[C@@H](C1)c1cccc(=O)n1C2,42%,3%[12.7 µM],-3%,12%,-14%,5%
CCOC(=O)c1sc(N=Nc2c(O)[nH]c(=O)[nH]c2=O)c(C(=O)OCC)c1C,nt,-23%[59 µM],nt,6%,nt,-37%
CCOc1ccc(N2C(=O)CC(=O)NC2=O)cc1,38%,-8%[0.501 µM],-3%,3%,?,-6%
CC[C@@]1(O)C(=O)OCc2c1cc1n(c2=O)Cc2cc3c(NC(=O)CN)cccc3nc2-1,41%,?,-22%,56µM*,8%,?
CC1CN(c2ccc([N+](=O)[O-])cc2Cl)CCN1 (stereo not given),20%,40µM*,-14%,-23%,-21%,-11%
SMILES,HP1b binding inh,G9a inh,JMJD2A Tudor inh,Sfp inh,ALOX12 inh,BAZ2B inh
N[C@@H](Cn1oc(=O)[nH]c1=O)C(=O)O,-7%,10µM*!,4µM*,45µM*,?,nt
CC(C)CCOc1ccc(CCN)cc1,nt,nt,nt,nt,-24%,nt
Cc1ccc(N2C(=O)NC(=O)/C(=C/c3cnc(-c4ccccc4)nc3)C2=O)cc1C,-16%,10µM*,79µM*,?,?,-2%
Cc1cccc(N2C(=O)NC(=O)/C(=C/c3ccc(N4CCOCC4)cc3)C2=O)c1,23%,?,-12%,50µM*,-29%,nt
CCOc1ccc2nc(N=Nc3c(O)[nH]c(=S)[nH]c3=O)sc2c1,?,35µM*,?,56µM*,-16%,22µM*
Cc1ccc(/C=C2/C(=O)NC(=O)N(CCc3ccc(F)cc3)C2=O)o1,23%,34%[0.501 µM],-23%,56µM*,?,-30%
COc1cc(/C=C2/C(=O)NC(=O)N(c3ccccc3)C2=O)ccc1O,34%,35µM*,-11%,8.9µM*,-28%,-1%
O=P1(c2ccccc2)Nc2ccccc2N1c1ccccc1 (stereo not given),?,nt,50µM*,nt,?,nt
CN1CCNc2cc(Nc3ccc(F)cc3)ncc2C1,nt,nt,nt,nt,3%[176 µM],nt
COc1ccc(CCN2CCC(CNC(=O)c3cnn(-c4ccc(C)cc4)c3C3CCN(C(=O)OC(C)(C)C)CC3)CC2)cc1,6%,-20%[59 µM],?,nt,40µM*,?
COc1ccccc1CCNCc1cccc(C(F)(F)F)c1,12%,71µM*,-31%,13%,?,8%
CCOc1ccc(S(=O)(=O)O)c2cccnc12,nt,6%[12.7 µM],nt,71µM*,-26%,nt
CCOC(=O)C1=C(N)OC(C)=C(C(C)=O)C12C(=O)Nc1ccccc12 (stereo not given),nt,nt,nt,nt,-33%,nt
CCC1C(C#N)=C(N)Oc2c1c(=O)oc1ccccc21 (stereo not given),24%,-11%,0%,13%,?,13%
O=C(NC[C@H]1C[C@@H]2CCN1C[C@@H]2CN1CCN(c2ccccc2)CC1)Nc1ccccc1,nt,nt,nt,nt,73%[176 µM],nt
COc1ccc(CNCCc2ccc3c(c2)OCO3)cc1Br,-15%,5µM*,18µM*,?,0%,50µM*
O=C1CO[C@H]2CN(C3CCOCC3)C[C@H]2N1Cc1ccccn1,nt,nt,nt,nt,33%[176 µM],nt
O=C1NC(=O)C(=Cc2cc([N+](=O)[O-])ccc2N2CCCCC2)C(=O)N1,24%,10%[59 µM],-20%,16%,-19%,-12%
O=C(N/N=C/c1c(O)n(CCc2ccccc2)c(=O)[nH]c1=O)c1ccncc1,41%,20µM*,-32%,2%,1%,56µM*
C#C[C@H]1CN2CC[C@H]1C[C@@H]2CNCc1ccc(OC)cc1,nt,nt,nt,nt,57%[176 µM],nt
